What all share (details): mRNA level, 48 h; actives raise or lower the signal
Read-out in assay [1]: Cytochrome P450 (CYP2B6), CYP2B6 (gene 1555)
The experiment in a line: LTEA_HepaRG_CYP2B6: Life Technologies and Expression Analysis (LTEA) Assay for Cytochrome P450 (CYP2B6) using HepaRG (AID 2283481). The method, boiled down:
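CYP2B6 transcript level quantified by qRT-PCR against three housekeeping genes, fitted bidirectionally relative to DMSO. HepaRG cultures received chemicals for 48 h, 8-point half-log series from 100 uM in 0.5% DMSO, duplicate wells, serum-free induction medium.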

Read-out in assay [2]: Cytochrome P450 2C19 (Homo sapiens) (UniProt P33261)
The experiment in a line: LTEA_HepaRG_CYP2C19: Life Technologies and Expression Analysis (LTEA) Assay for CYP2C19 using HepaRG (AID 2283482). An outline of the steps:
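CYP2C19 transcript levels by qRT-PCR, normalized to three housekeeping genes, in HepaRG cells after 48 h chemical exposure. Eight-point half-log series topping at 100 uM, 0.5% DMSO vehicle. Increases and decreases both fitted against DMSO.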

Read-out in assay [3]: CYP2C8 (gene 1558)
The experiment in a line: LTEA_HepaRG_CYP2C8: Life Technologies and Expression Analysis (LTEA) Assay for CYP2C8 using HepaRG (AID 2283483). The method, boiled down: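 Differentiated human HepaRG cells were exposed for 48 h in serum-free induction medium to eight half-log concentrations up to 100 uM in 0.5% DMSO, in duplicate. CYP2C8 mRNA was measured by TaqMan qRT-PCR, normalized to ACTB, GAPDH and POLR2A, and fitted bidirectionally against DMSO.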

Read-out in assay [4]: CYP4A11 (gene 1579)
Briefly: LTEA_HepaRG_CYP4A11: Life Technologies and Expression Analysis (LTEA) Assay for CYP4A11 using HepaRG (AID 2283486). An outline of the steps: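 Readout is CYP4A11 transcript level by qRT-PCR, normalized to three housekeeping genes and fitted bidirectionally against 0.5% DMSO. Human HepaRG cells were treated 48 h, in duplicate, with an 8-point half-log series topping at 100 uM.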

Read-out in assay [5]: DNA damage-inducible transcript 3 (DDIT3), DDIT3 (gene 1649)
The experiment in a line: LTEA_HepaRG_DDIT3: Life Technologies and Expression Analysis (LTEA) Assay for DNA damage-inducible transcript 3 (DDIT3) using HepaRG (AID 2283488). The method, boiled down: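 HepaRG cells, 48 h after plating, exposed 48 h in serum-free induction medium to 8 half-log concentrations up to 100 uM in 0.5% DMSO, in duplicate. DDIT3 mRNA measured by TaqMan qRT-PCR, normalized to ACTB, GAPDH and POLR2A. Fitted bidirectionally against DMSO.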

Read-out in assay [6]: Pro-epidermal growth factor (Homo sapiens) (UniProt P01133)
The experiment in a line: LTEA_HepaRG_EGF: Life Technologies and Expression Analysis (LTEA) Assay for Epidermal growth factor (EGF) using HepaRG (AID 2283489). An outline of the steps: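 EGF transcript measured by Fluidigm TaqMan qRT-PCR with three housekeeping genes for normalization, 48 h after dosing HepaRG cultures in duplicate (top 100 uM, half-log steps, 0.5% DMSO vehicle). Gain or loss relative to DMSO fitted.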

Read-out in assay [7]: Early growth response protein 1 (EGR1) transcription factor, EGR1 (gene 1958)
The experiment in a line: LTEA_HepaRG_EGR1: Life Technologies and Expression Analysis (LTEA) Assay for Early growth response protein 1 (EGR1) transcription factor using HepaRG (AID 2283490). An outline of the steps:
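Differentiated human HepaRG cells in serum-free induction medium were exposed in duplicate for 48 h to eight concentrations (top 100 uM, half-log steps) in 0.5% DMSO. EGR1 mRNA was quantified by qRT-PCR, normalized to ACTB, GAPDH and POLR2A, and fitted bidirectionally versus DMSO.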

Read-out in assay [8]: Ezrin (EZR), EZR (gene 7430)
Briefly: LTEA_HepaRG_EZR: Life Technologies and Expression Analysis (LTEA) Assay for Ezrin (EZR) using HepaRG (AID 2283491). An outline of the steps:
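Differentiated human HepaRG cells, 48 h after plating, were exposed in serum-free induction medium for 48 hours to eight half-log concentrations up to 100 uM in 0.5% DMSO. EZR mRNA was measured by TaqMan qRT-PCR, normalized to ACTB, GAPDH and POLR2A, and fitted bidirectionally against DMSO.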

Read-out in assay [9]: Cytochrome P450 3A7 (Homo sapiens) (UniProt P24462)
Briefly: LTEA_HepaRG_CYP3A7: Life Technologies and Expression Analysis (LTEA) Assay for CYP3A7 using HepaRG (AID 2283492). An outline of the steps: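 CYP3A7 transcript measured by qRT-PCR (ACTB, GAPDH, POLR2A normalization) after 48 h chemical exposure of HepaRG cells in duplicate. Eight half-log concentrations, maximum 100 uM, 0.5% DMSO vehicle; bidirectional curve fitting against DMSO baseline.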

Read-out in assay [10]: CYP3A5 (gene 1577)
Briefly: LTEA_HepaRG_CYP3A5: Life Technologies and Expression Analysis (LTEA) Assay for CYP3A5 using HepaRG (AID 2283493). An outline of the steps:
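HepaRG cells, plated 48 h then in serum-free induction medium, dosed in duplicate for 48 h with eight half-log concentrations up to 100 uM in 0.5% DMSO. Gene mRNA by Fluidigm TaqMan qRT-PCR, normalized to ACTB, GAPDH, POLR2A.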

Read-out in assay [11]: Fatty Acid-Binding Protein 1 (FABP1), FABP1 (gene 2168)
The experiment in a line: LTEA_HepaRG_FABP1: Life Technologies and Expression Analysis (LTEA) Assay for Fatty Acid-Binding Protein 1 (FABP1) using HepaRG (AID 2283494). An outline of the steps: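 Differentiated human HepaRG cells were exposed in duplicate for 48 h in serum-free induction medium to 8-point half-log concentration series topping at 100 uM in 0.5% DMSO. FABP1 mRNA measured by TaqMan qRT-PCR, normalized to ACTB/GAPDH/POLR2A; bidirectional fit versus DMSO.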

Read-out in assay [12]: Cytochrome P450 4A22 (Homo sapiens) (UniProt Q5TCH4)
The experiment in a line: LTEA_HepaRG_CYP4A22: Life Technologies and Expression Analysis (LTEA) Assay for Cytochrome P450 4A22 (CYP4A22) using HepaRG (AID 2283495). The method, boiled down:
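Gene expression measured by qRT-PCR against three housekeeping genes (ACTB, GAPDH, POLR2A), with gain or loss fitted relative to 0.5% DMSO vehicle. HepaRG cultures received 48 h chemical treatment, top concentration 100 uM, half-log steps, duplicate wells.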

Read-out in assay [13]: Cytochrome P450 7A1 (Homo sapiens) (UniProt P22680)
The experiment in a line: LTEA_HepaRG_CYP7A1: Life Technologies and Expression Analysis (LTEA) Assay for Cytochrome P450 7A1 (CYP7A1) using HepaRG (AID 2283496). The method, boiled down: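 HepaRG cells plated 48 h, then switched to serum-free induction medium and exposed in duplicate for 48 h to 8-point half-log series from 100 uM in 0.5% DMSO. CYP7A1 mRNA by qRT-PCR (TaqMan), normalized to ACTB/GAPDH/POLR2A; bidirectional fit versus DMSO.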

Read-out in assay [14]: Glutathione S-Transferase (GSTA2), GSTA2 (gene 2939)
The experiment in a line: LTEA_HepaRG_GSTA2: Life Technologies and Expression Analysis (LTEA) Assay for Glutathione S-Transferase (GSTA2) using HepaRG (AID 2283497). The method, boiled down: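 Human HepaRG cells, plated 48 h, then exposed in serum-free induction medium for 48 h to eight half-log concentrations up to 100 uM in 0.5% DMSO, duplicate. GSTA2 mRNA by qRT-PCR, normalized to ACTB/GAPDH/POLR2A; bidirectional fit versus DMSO.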

Read-out in assay [15]: Glutamate-cysteine ligase catalytic (GCLC), GCLC (gene 2729)
Briefly: LTEA_HepaRG_GCLC: Life Technologies and Expression Analysis (LTEA) Assay for Glutamate-cysteine ligase catalytic (GCLC) using HepaRG (AID 2283498). An outline of the steps:
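Differentiated human HepaRG cells, plated 48 h then switched to serum-free induction medium, were exposed in duplicate for 48 h to 8 half-log concentrations topping at 100 uM in 0.5% DMSO. GCLC mRNA was quantified by qRT-PCR against ACTB, GAPDH and POLR2A.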

Read-out in assay [16]: growth arrest and DNA damage 45 (GADD45G), GADD45G (gene 10912)
The experiment in a line: LTEA_HepaRG_GADD45G: Life Technologies and Expression Analysis (LTEA) Assay for growth arrest and DNA damage 45 (GADD45G) using HepaRG (AID 2283499). An outline of the steps: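 GADD45G transcript level by qRT-PCR (housekeeping-normalized: ACTB, GAPDH, POLR2A) after 48 h chemical treatment of a single HepaRG lot in serum-free induction medium; eight-point half-log series up to 100 uM in 0.5% DMSO, duplicates, up- or down-regulation scored.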

Read-out in assay [17]: Glutamate-cysteine ligase regulatory (GCLM), GCLM (gene 2730)
The experiment in a line: LTEA_HepaRG_GCLM: Life Technologies and Expression Analysis (LTEA) Assay for Glutamate-cysteine ligase regulatory (GCLM) using HepaRG (AID 2283500). An outline of the steps: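 Differentiated HepaRG cells exposed 48 h in serum-free induction medium to eight half-log concentrations up to 100 uM (0.5% DMSO). GCLM mRNA by TaqMan qRT-PCR, normalized to ACTB, GAPDH and POLR2A; bidirectional fit versus DMSO.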

Active and inactive are the calls of the source. How the source made its calls: active means hit-call score of the fitted dose curve at least 0.9, where 1 is the maximum; inactive means score below 0.9.

Chain of Cytochrome P450 2C19 (Homo sapiens) (P33261 whole entry, looked up): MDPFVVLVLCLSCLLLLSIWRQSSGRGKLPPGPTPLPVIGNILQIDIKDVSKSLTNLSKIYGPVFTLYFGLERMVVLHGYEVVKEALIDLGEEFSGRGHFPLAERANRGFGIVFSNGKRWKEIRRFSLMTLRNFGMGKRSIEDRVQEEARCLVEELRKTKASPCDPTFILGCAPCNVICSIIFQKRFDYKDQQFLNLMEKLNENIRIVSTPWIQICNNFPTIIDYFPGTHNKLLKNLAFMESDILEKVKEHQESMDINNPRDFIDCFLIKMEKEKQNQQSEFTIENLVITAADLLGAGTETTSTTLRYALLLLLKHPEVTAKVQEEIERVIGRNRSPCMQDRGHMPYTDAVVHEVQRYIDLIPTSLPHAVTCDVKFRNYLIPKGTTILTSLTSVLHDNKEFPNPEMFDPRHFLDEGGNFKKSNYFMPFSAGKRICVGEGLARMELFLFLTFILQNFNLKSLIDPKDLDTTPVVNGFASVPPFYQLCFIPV
Chain of Cytochrome P450 3A7 (Homo sapiens) (P24462 whole entry, looked up): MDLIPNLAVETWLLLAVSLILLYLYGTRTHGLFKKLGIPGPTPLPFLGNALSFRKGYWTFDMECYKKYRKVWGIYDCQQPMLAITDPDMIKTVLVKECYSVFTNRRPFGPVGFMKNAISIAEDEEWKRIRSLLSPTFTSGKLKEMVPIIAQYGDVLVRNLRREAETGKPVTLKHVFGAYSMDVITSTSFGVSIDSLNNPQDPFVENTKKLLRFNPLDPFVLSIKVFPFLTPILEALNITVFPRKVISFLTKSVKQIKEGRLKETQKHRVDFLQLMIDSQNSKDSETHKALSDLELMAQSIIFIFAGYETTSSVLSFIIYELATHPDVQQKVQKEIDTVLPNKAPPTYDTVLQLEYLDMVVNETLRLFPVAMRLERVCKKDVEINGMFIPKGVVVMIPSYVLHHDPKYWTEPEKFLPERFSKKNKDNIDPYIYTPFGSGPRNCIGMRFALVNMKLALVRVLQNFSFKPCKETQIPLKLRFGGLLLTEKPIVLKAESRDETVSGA

In the case of `O=S1(=O)CCCO1`, the call in assay [1], in assay [2], in assay [3], in [4], in assay [5] and in assay [6] was inactive. Further, the result in assay [7], in assay [8], in [9], in assay [10], in [11] and in assay [12] was inactive. Further, the outcome in [13], in [14], in assay [15], in assay [16] and in [17] was inactive.
For the compound `O=C(O)c1cccc(C(=O)O)c1`, the outcome in [1], in assay [2], in [3], in assay [4], in assay [5] and in assay [6] was inactive. In addition, the compound was called inactive in [7], in assay [8], in assay [9], in assay [10], in [12] and in assay [13]. Moreover, the compound was classed as inactive in assay [14], in [15], in assay [16] and in [17].
On to `C[C@]12C=CC(=O)C=C1CC[C@H]1[C@@H]3C[C@@H](O)[C@](O)(C(=O)CO)[C@@]3(C)C[C@H](O)[C@@]12F`, for which the call in [1], in assay [3], in assay [5], in [8], in [9] and in assay [10] was inactive. Also, the compound was called inactive in assay [11], in assay [13], in assay [14], in [15], in assay [16] and in assay [17].
Turning to `OCC(CO)(CO)CO`, the compound was classed as inactive in assay [1], in [2], in assay [3], in [5], in [8] and in assay [9]. For the same compound, the compound was classed as inactive in [10], in assay [11], in [12], in assay [13], in assay [14] and in [15]. The compound was called inactive in [16] and in assay [17].
Take `NC(=O)NN=Cc1ccc([N+](=O)[O-])o1`: the outcome in assay [1], in assay [2], in assay [3], in assay [5], in [8] and in assay [9] was inactive. For the same compound, the outcome in assay [10], in [12], in assay [14], in assay [15] and in assay [16] was inactive. The AC50 (usually the midpoint of the concentration-response curve, whichever way the signal moves) is 50 µM (active) in [6], 25.7 µM (active) in assay [11], 13.6 µM (active) in assay [13] and 9.92 µM (active) in assay [17].

The values above are taken from PubChem BioAssay (EPA / NIEHS).
